{"source": "PubChem BioAssay (NCATS)", "note": "Inconclusive results are not listed. A number with no mark means an inactive call. The source made the active and inactive calls. The call rests on the fitted dose curve; in most records, active means well fitted cell-killing curve with a large enough effect; inconclusive means small, poorly fitted or top-dose-only effect; inactive means no such curve, though single readings can be large or run the other way. On the % scale 0 is the no-effect control and ±100 the full control effect; potency means the concentration at half of the fitted maximal effect."}
{"assay": "qHTS of pediatric cancer cell lines to identify multiple opportunities for drug repurposing: Primary screen for Saos-2 cells (AID 1347097); further: nearly all actives have a fitted effect of over 40% in size", "settings": "Saos-2 viability, CellTiter-Glo ATP luminescence, 48 h; series mostly up to 46 µM; activity change, negative = cytotoxic: at the top concentration", "method_in_brief": "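Phenotypic viability qHTS, 48 h compound exposure, CellTiter-Glo luminescence read-out; multi-concentration dosing so that potency and efficacy derive directly from the primary screen's curves.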"}
{"smiles": "CNC(=O)CN(CCN(CCN(CC(=O)[O-])CC(=O)NC)CC(=O)[O-])CC(=O)[O-].O.[Gd+3]", "activity change, negative = cytotoxic": "7.6%"}
{"smiles": "OC(CCN1CCCCC1)(c1ccccc1)c1ccccc1", "activity change, negative = cytotoxic": "-13.6%"}
{"smiles": "COc1cc2c(cc1OC)[C@@H]1CC(=O)[C@@H](CC(C)C)CN1CC2", "activity change, negative = cytotoxic": "-9.41%"}
{"smiles": "CC1(C)O[C@@H]2C[C@H]3[C@@H]4CCC5=CC(=O)CC[C@]5(C)[C@@]4(F)[C@@H](O)C[C@]3(C)[C@]2(C(=O)CCl)O1", "activity change, negative = cytotoxic": "-4.29%"}
{"smiles": "CCCC(=O)O[C@]1(C(=O)CO)CC[C@H]2[C@@H]3CCC4=CC(=O)CC[C@]4(C)[C@H]3[C@@H](O)C[C@@]21C", "activity change, negative = cytotoxic": "0.119%"}
{"smiles": "C[C@]12CC[C@H]3[C@@H](CCC4=CC(=O)CC[C@@]43C)[C@@H]1CC[C@@H]2C(=O)CO", "activity change, negative = cytotoxic": "-24.3%"}
{"smiles": "C[C@@H]1C[C@H]2[C@@H]3CCC4=CC(=O)C=C[C@]4(C)[C@@]3(F)[C@@H](O)C[C@]2(C)[C@H]1C(=O)CO", "activity change, negative = cytotoxic": "5.06%"}
{"smiles": "C[C@@H]1C[C@H]2[C@@H]3C[C@H](F)C4=CC(=O)C(Cl)=C[C@]4(C)[C@@]3(F)[C@@H](O)C[C@]2(C)[C@@]1(O)C(=O)CO", "activity change, negative = cytotoxic": "-2.53%"}
{"smiles": "CC(=O)[C@H]1CC[C@H]2[C@@H]3C[C@H](C)C4=CC(=O)CC[C@]4(C)[C@H]3[C@@H](O)C[C@]12C", "activity change, negative = cytotoxic": "-21%"}
{"smiles": "O=C(OCC(O)CO)c1ccccc1Nc1ccnc2cc(Cl)ccc12", "note": "(centres undefined)", "Potency": "23.7 µM (active)"}
{"smiles": "CC(=O)Oc1ccc(C(c2ccc(OC(C)=O)cc2)c2ccccn2)cc1", "activity change, negative = cytotoxic": "-14.8%"}
{"smiles": "O=C(COc1ccc(Cl)cc1)N1CCN(Cc2ccc3c(c2)OCO3)CC1", "activity change, negative = cytotoxic": "-16.3%"}
{"smiles": "CCOC(=O)n1ccn(C)c1=S", "activity change, negative = cytotoxic": "-21.6%"}
{"smiles": "COc1cc(C(=S)N2CCOCC2)cc(OC)c1OC", "activity change, negative = cytotoxic": "19.4%"}
{"smiles": "CCCCC(=O)O[C@]1(C(=O)CO)CC[C@H]2[C@@H]3CCC4=CC(=O)CC[C@]4(C)[C@H]3[C@@H](O)C[C@@]21C", "activity change, negative = cytotoxic": "-11.1%"}
{"smiles": "CCN(CC)CCOC(=O)C(c1ccccc1)C1CCCCC1", "note": "(centres undefined)", "Potency": "23.7 µM (active)"}
{"smiles": "O=C(CCCN1CCC(O)(c2ccc(Br)cc2)CC1)c1ccc(F)cc1", "activity change, negative = cytotoxic": "-35.6%"}
{"smiles": "NC(CS)C(=O)O", "note": "(centres undefined)", "activity change, negative = cytotoxic": "-6.27%"}
{"smiles": "Cc1c(F)c(N2CCNC(C)C2)cc2c1c(=O)c(C(=O)O)cn2C1CC1", "note": "(centres undefined)", "activity change, negative = cytotoxic": "93.6%"}
{"smiles": "CC(=O)OCC(=O)[C@@]1(O)CC[C@H]2[C@@H]3CCC4=CC(=O)C=C[C@]4(C)[C@H]3[C@@H](O)C[C@@]21C", "activity change, negative = cytotoxic": "15.6%"}
{"smiles": "COc1cc(/C=C/C(=O)O[C@H]2CC[C@]34C[C@]35CC[C@]3(C)[C@@H]([C@H](C)CCC=C(C)C)CC[C@@]3(C)[C@@H]5CC[C@H]4C2(C)C)ccc1O", "activity change, negative = cytotoxic": "-0.128%"}
{"smiles": "CCCCCCCCCCCCCCNCCO", "activity change, negative = cytotoxic": "7.98%"}
{"smiles": "CC1(C)O[C@@H]2C[C@H]3[C@@H]4C[C@H](F)C5=CC(=O)CC[C@]5(C)[C@H]4[C@@H](O)C[C@]3(C)[C@]2(C(=O)CO)O1", "activity change, negative = cytotoxic": "17.4%"}
{"smiles": "CC(C)(CO)[C@@H](O)C(=O)NCCCO", "activity change, negative = cytotoxic": "9.43%"}
{"smiles": "CCN(CC)C(=O)N1CCN(C)CC1", "activity change, negative = cytotoxic": "-20%"}
{"smiles": "NC(CO)(CO)CO", "activity change, negative = cytotoxic": "10.4%"}
{"smiles": "NCCCC[C@H](N[C@@H](CCc1ccccc1)C(=O)O)C(=O)N1CCC[C@H]1C(=O)O", "activity change, negative = cytotoxic": "34.8%"}
{"smiles": "O=C(O)CNC(=O)c1ccccc1", "activity change, negative = cytotoxic": "-2%"}
{"smiles": "Cc1nc2n(c(=O)c1CCN1CCC(c3noc4cc(F)ccc34)CC1)CCC[C@H]2O", "activity change, negative = cytotoxic": "-0.598% [at 16.1 µM]"}
{"smiles": "O=c1[nH]c(=O)n([C@H]2C[C@H](O)[C@@H](CO)O2)cc1C(F)(F)F", "activity change, negative = cytotoxic": "4.84%"}
{"smiles": "CC(Cc1ccccc1)(NC(=O)CN)c1ccccc1", "note": "(centres undefined)", "activity change, negative = cytotoxic": "9.95%"}
{"smiles": "OCc1ccccc1O", "activity change, negative = cytotoxic": "12.4%"}
{"smiles": "CO/N=C1\\CN(c2nc3c(cc2F)c(=O)c(C(=O)O)cn3C2CC2)CC1CN", "note": "(centres undefined)", "activity change, negative = cytotoxic": "27.3%"}
{"smiles": "C[C@]12CCC(=O)C=C1[C@@H]1C[C@@H]1[C@H]1[C@@H]3[C@@H]4C[C@@H]4[C@@]4(CCC(=O)O4)[C@@]3(C)CC[C@@H]12", "activity change, negative = cytotoxic": "-27.3%"}
{"smiles": "c1ccc(CNCCNCc2ccccc2)cc1", "activity change, negative = cytotoxic": "1.46%"}
{"smiles": "OC[C@H]1O[C@H](O[C@]2(CCl)O[C@H](CCl)[C@@H](O)[C@@H]2O)[C@H](O)[C@@H](O)[C@H]1Cl", "activity change, negative = cytotoxic": "-19.8%"}
{"smiles": "O=C1OC2(c3ccc(O)cc3Oc3cc(O)ccc32)c2ccccc21", "activity change, negative = cytotoxic": "-9.79%"}
{"smiles": "C[C@]12CC[C@@H]3c4ccc(O)cc4CC[C@H]3[C@@H]1C[C@@H](O)[C@@H]2O", "activity change, negative = cytotoxic": "-7.86%"}
{"smiles": "NCCC(O)(P(=O)(O)O)P(=O)(O)O", "activity change, negative = cytotoxic": "16.8%"}
